FBW7 act = human FBW7 E3 ligase activation, primary screen. Q969H0. AlphaScreen FBW7–phospho-cyclin E peptide binding, activator screen. normalized activity (activation), % at 26.1 µM. hit rate 0.13% among 650,000. AID 1259310; in the data active means normalized activity above about 1.9%;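 further: purified mutant Fbw7 with reduced substrate affinity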
MITF inh = blocks human microphthalmia-associated transcription factor; hit rate 0.91% among 650,000; inhibition, % at 2.6 µM; AlphaScreen MITF homodimerization, bead proximity signal; AID 1259374; in the data active means inhibition above about 50%;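 further: 0% = vehicle wells with protein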
GPR151 activ = human GPR151 activation; hit rate 1% among 650,000; AID 1508602; PathHunter beta-arrestin GPR151 cells, luminescence; Q8TDV0; activation, % at 11.2 µM; in the data active means activation above about 4.9%;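 further: 0% = median of compound wells and 100% = cells with positive control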
Target sequence (Q8TDV0 whole entry, looked up): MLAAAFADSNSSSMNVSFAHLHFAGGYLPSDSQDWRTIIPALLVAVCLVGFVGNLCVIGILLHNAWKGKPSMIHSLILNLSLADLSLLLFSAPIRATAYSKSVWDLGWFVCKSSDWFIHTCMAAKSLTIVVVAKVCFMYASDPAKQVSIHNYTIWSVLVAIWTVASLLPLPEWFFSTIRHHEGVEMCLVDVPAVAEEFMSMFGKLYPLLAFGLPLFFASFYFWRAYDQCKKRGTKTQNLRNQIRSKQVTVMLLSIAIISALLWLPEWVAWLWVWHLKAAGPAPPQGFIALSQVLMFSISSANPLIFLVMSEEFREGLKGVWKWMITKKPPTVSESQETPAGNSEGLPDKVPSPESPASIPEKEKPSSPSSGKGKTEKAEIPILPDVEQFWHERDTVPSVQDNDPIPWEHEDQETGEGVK
TEAD-YAP inh = TEAD-YAP interaction inhibition; HEK-TIYL cells, TEAD-Gal4/YAP UAS-luciferase luminescence; inhibition, % at 9.12 µM; hit rate 1.4% among 640,000; in the data active means inhibition above about 32%;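 further: 0% = median of test compound wells and 100% = reference inhibitor wells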
* marks the source's active call; other numbers are inactive results; ! = not confirmed by another sample. Hits are enriched below; roughly 3.5% of the tested compounds scored in any of these assays.

SMILES	FBW7 act	MITF inh	GPR151 activ	TEAD-YAP inh
Cc1sc2nc(C)n(C3CCN(C(=O)c4ccncc4)CC3)c(=O)c2c1C	0	-14	0	40*
O=[N+]([O-])c1cc(S(=O)(=O)NCc2ccccc2)ccc1N1CCCCC1	1	7	0	12
CC1CCc2c(sc(NC(=O)c3ccccc3)c2C(=O)O)C1 (stereo unspecified)	0	16	-4	70*
O=C(Cc1ccccc1)n1nc(-c2cccnc2)nc1NCc1ccccc1	0	0	-1	-7
COc1ccc(Nc2nc(NCc3ccco3)c3ccccc3n2)cc1	0	7	2	50*
O=C(NC1CC1)c1cncc(-c2ccccc2)c1	0	-1	1	4
COCCCN1C(=O)c2[nH]nc(-c3ccccc3O)c2C1c1ccc(C)cc1 (stereo unspecified)	0	-6	-1	43*
CCOC(=O)c1c(C)c(C(=O)Nc2ccc(OC)cc2)c(C)n1CC	0	4	1	47*
CNC(=O)c1ccccc1Nc1cc(Nc2ccc(C(=O)N(C)C)cc2OC)ncc1C(F)(F)F	0	3	-1	57*
CCN1/C(=C/c2cccc[n+]2C)C=Cc2cc(C)ccc21	0	7	1	81*
COc1ccc(CCNc2cc(C)nc(Nc3cc(OC)c(OC)c(OC)c3)n2)cc1	0	1	2	36*
OCC1(Cc2ccccc2)CCN(Cc2cccc3nonc23)CC1	0	0	2	2
CCN(CC)c1ccc(C2Nc3ccccc3NC3=C2C(=O)CC(C)(C)C3)cc1 (stereo unspecified)	0	1	0	54*
N#CC(C(=O)Nc1ccc(Cl)cc1)=C1CCCC1	0	10	-1	-21
CCOC(=O)c1ccc(NC(=O)c2ccc(CS(=O)c3ccc(Cl)cc3)o2)cc1 (stereo unspecified)	0	-1	-1	32*
CSc1ccc(S(=O)(=O)N2CCN(Cc3ccccc3)CC2)cc1	1	20	-2	-4
Nc1ccn([C@@H]2O[C@H](CO)[C@@H](O)C2O)c(=O)n1 (stereo partly specified)	0	-15	-2	-30
O=C(OCc1ccc(Cl)cc1)C1CC(=O)N(c2ccc(Br)cc2)C1 (stereo unspecified)	0	4	-2	7
CC(C)n1cnc2c(NCc3ccccc3)nc(Nc3cccc(N(C)C)c3)nc21	1	8	-2	-11
CC(=O)N1c2ccccc2NC2=C(C(=O)CCC2)C1c1ccccc1 (stereo unspecified)	0	2	-1	37*
COCCNc1c(-c2ccc(O)cc2O)nc2cnccn12	0	1	1	-5
O=C(Nc1ccc(Oc2ccccc2)cc1)c1ccc(F)c(S(=O)(=O)N2CCCCC2)c1	0	5	0	37*
O=C(CSc1ccc(-c2cccnc2)nn1)N1CCc2ccccc21	0	2	0	-9
C=CCn1c(SCC(=O)Nc2c(C)cccc2C)nc2sc3c(c2c1=O)CCCC3	0	-3	0	-4
CCSc1nnc(NC(=O)/C=C/c2ccccc2OC)s1	0	-24	0	-1
SMILES	FBW7 act	MITF inh	GPR151 activ	TEAD-YAP inh
c1ccc(Cc2nnc3sc(-c4ccco4)nn23)cc1	0	1	4	-16
CN(C)c1ccc(C(O)Cc2nc3ccccc3n2C)cc1 (stereo unspecified)	0	-9	-9	95*
OC1CCN(c2ncn(-c3ccc(Nc4nccc(-c5cc(F)cc(N6CCOCC6)c5)n4)cc3)n2)CC1	0	0	1	91*
Cc1cc(/C=c2\sc3nc4ccccc4n3c2=O)c(C)n1C1CCCC1	0	0	1	70*
COc1ccc2c(c1)C(C)CC(C)(C)N2C(=O)CCl (stereo unspecified)	0	0	0	41*
CCOc1ccc(NC(=O)c2ccc(F)c(S(=O)(=O)NC3CCCC3)c2)cc1	0	24	2	69*
CCN1CCn2c3c(c4cc(Br)ccc42)CCCC31 (stereo unspecified)	0	5	1	-12
C=CCN(c1ccccc1)S(=O)(=O)c1ccc(F)c(C(=O)Nc2ccc(CC)cc2)c1	0	4	1	32
O=C(CCCN1CC=C(n2c(=O)[nH]c3ccccc32)CC1)c1ccc(F)cc1	1.9*!	0	-1	-4
CC(=O)NC(C)CCc1ccc(-c2csc(N)n2)cc1 (stereo unspecified)	0	5	-2	36*
Cc1ccc(-c2cc(C(=O)N/N=C/c3cccc(O)c3)[nH]n2)cc1	0	-7	1	35*
Cc1c(NC(=O)C(c2ccccc2)c2ccccc2)cccc1-c1nc2ncccc2o1	0	4	0	3
COc1ccc(/C=N/Nc2ncnc(N)c2[N+](=O)[O-])cc1OC	0	26	-1	-22

High-throughput results (PubChem)
